Measured values from PubChem BioAssay (NCI).
This is part of a sample that, as a whole, favours compounds with a hit. Of some 83,000 tested, about 20% had one in any assay.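 Step 1: grow cells in 96-well plates. Step 2: add test compound at a single concentration. Step 3: incubate 48 h. Step 4: record percent growth.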

Columns and labels:
Assay in all cases: NCI-60 one-dose screen, 48 h (100 = growth as untreated, 0 = no growth, -100 = all killed)
Details in all cases: 10 µM unless noted; active = growth percent below 10; inactive = the rest
[1] = system: T-47D breast
[2] = system: BT-549 breast
[3] = system: MDA-MB-435 melanoma
[4] = system: MCF7 breast
[5] = system: HCT-116 colon
[6] = system: HCC-2998 colon
[7] = system: KM12 colon
[8] = system: SW-620 colon

Measured: growth

CC1(c2ccccc2)CO1 (configuration not stated)
inactive: [1] 109% | [2] 112% | [3] 113% | [4] 103% | [5] 101% | [6] 111% | [7] 108%

ON1CCCC1
inactive: [1] 98.6% | [2] 96.7% | [3] 107% | [4] 95% | [5] 97.4% | [6] 98.8% | [7] 110%

O=C1C=C(c2ccccc2)C(O)(c2ccccc2)C1 (configuration not stated)
inactive: [1] 90.6% | [2] 94.8% | [3] 97.4% | [8] 108% | [5] 98.4% | [6] 122% | [7] 107%

FC(F)(F)c1cc(NC2=NCCN=C(Nc3cc(C(F)(F)F)cc(C(F)(F)F)c3)SS2)cc(C(F)(F)F)c1
inactive: [1] 15.8% | [2] 71.2% | [3] 65.1% | [4] 31.6% | [5] 45.4% | [6] 76.9% | [7] 44.2%

O=C(O)Cc1cccc2ccccc12
inactive: [1] 103% | [2] 107% | [3] 104% | [8] 102% | [5] 106% | [6] 95.9% | [7] 107%

COc1ccc2c(Cl)cc(NC(=O)Nc3c(C)cccc3C)nc2c1
inactive: [1] 62.2% | [2] 93.8% | [3] 83% | [4] 75.7% | [5] 63.8% | [6] 95.3% | [7] 88.8%

COc1c(CNC(=O)CCl)cc2[nH]c(C)cc2c1CNC(=O)CCl
inactive: [1] 59.2% | [2] 58.9% | [3] 50.4% | [8] 55.1% | [5] 41.7% | [7] 59.2%

COc1ccc(Br)c(C=O)c1
inactive: [1] 69.9% | [2] 76.6% | [3] 49.8% | [4] 31.5% | [5] 22.5% | [6] 86% | [7] 93.7%

O=[N+]([O-])c1c(O)c(CNCCCO)cc(CNCCCO)c1O
inactive: [1] 113% | [2] 119% | [3] 111% | [4] 112% | [5] 97.4% | [6] 106% | [7] 138%

O=C1C=CC(=O)C2=C1CCCC2
inactive: [1] 85.3% | [2] 91.6% | [3] 102% | [4] 70.6% | [5] 91.8% | [6] 123% | [7] 92.3%

CSc1cnc2ccccc2n1
inactive: [1] 81% | [2] 94.6% | [3] 103% | [4] 98.9% | [5] 99.2% | [6] 98.5%

COc1nc(Nc2cccc(C(F)(F)F)c2)nc(OC)n1
inactive: [1] 92.5% | [2] 91% | [3] 106% | [8] 110% | [5] 97% | [6] 108% | [7] 97.8%

CC1(C)C2CCC1(C)C1(C2)OCCS1 (configuration not stated)
inactive: [1] 93.9% | [2] 88.3% | [3] 99.6% | [8] 100% | [5] 110% | [6] 101% | [7] 102%

c1ccc(-c2ccc3ccccc3c2)cc1
inactive: [1] 81.4% | [2] 98.8% | [3] 103% | [4] 82.2% | [5] 95.9% | [6] 107% | [7] 92.9%

CSc1nsc(N)n1
inactive: [1] 98.8% | [2] 100% | [3] 102% | [4] 95.8% | [5] 104% | [6] 106% | [7] 101%

O=C(O)c1ccccc1Cc1ccc2c(c1)CCCC2
inactive: [1] 113% | [2] 106% | [3] 115% | [8] 99.5% | [5] 104% | [6] 115% | [7] 113%

Nc1nnc2cc(F)ccc2n1
inactive: [1] 96% | [2] 81.5% | [3] 118% | [8] 94.1% | [5] 91.9% | [6] 103% | [7] 103%

O=C(Nc1c(Cl)cc(Cl)cc1Cl)ON=C1CCCCC1
inactive: [1] 98.6% | [2] 113% | [3] 107% | [4] 102% | [5] 107% | [6] 117% | [7] 96.5%

CC1CC2C3CCC4=CC(=O)CCC4(C)C3CCC2(C)C1(O)C(=O)CO (configuration not stated)
inactive: [1] 103% | [3] 115% | [8] 113% | [4] 99.8% | [5] 109% | [6] 104%

OCC1CCC(O)C(CO)N1 (configuration not stated)
inactive: [1] 111% | [2] 100% | [3] 102% | [4] 92.6% | [5] 102% | [6] 115% | [7] 103%
